# Assay results from the supplement of paper PMC12067093, “Discovery and optimisation of a covalent ligand for TRIM25 and its application to targeted protein ubiquitination” (Chemical Science, 2025).
# About 21,000 targets were measured; listed, in parts, are those with the largest changes and a random draw of the rest.
# Compound: Cc1cc(ccc1-c1ccccc1)C(=O)N1CCCN(CC1)C(=O)CCl [compound 10]
# Assay: probe-labelled cysteine peptide fold change vs DMSO (competition) (log2 fold change); higher = less target engagement (more negative = stronger competition)
# Conditions: 10 µM; THP-1; incubation time: 4 h
# 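Note: competitive profiling in live THP-1 cells: cysteine peptides tagged with an iodoacetamide desthiobiotin (IA-DTB) probe, intensity after compound treatment relative to DMSO-treated cells.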
# UniProt O60716, sequence (O60716 whole entry, looked up): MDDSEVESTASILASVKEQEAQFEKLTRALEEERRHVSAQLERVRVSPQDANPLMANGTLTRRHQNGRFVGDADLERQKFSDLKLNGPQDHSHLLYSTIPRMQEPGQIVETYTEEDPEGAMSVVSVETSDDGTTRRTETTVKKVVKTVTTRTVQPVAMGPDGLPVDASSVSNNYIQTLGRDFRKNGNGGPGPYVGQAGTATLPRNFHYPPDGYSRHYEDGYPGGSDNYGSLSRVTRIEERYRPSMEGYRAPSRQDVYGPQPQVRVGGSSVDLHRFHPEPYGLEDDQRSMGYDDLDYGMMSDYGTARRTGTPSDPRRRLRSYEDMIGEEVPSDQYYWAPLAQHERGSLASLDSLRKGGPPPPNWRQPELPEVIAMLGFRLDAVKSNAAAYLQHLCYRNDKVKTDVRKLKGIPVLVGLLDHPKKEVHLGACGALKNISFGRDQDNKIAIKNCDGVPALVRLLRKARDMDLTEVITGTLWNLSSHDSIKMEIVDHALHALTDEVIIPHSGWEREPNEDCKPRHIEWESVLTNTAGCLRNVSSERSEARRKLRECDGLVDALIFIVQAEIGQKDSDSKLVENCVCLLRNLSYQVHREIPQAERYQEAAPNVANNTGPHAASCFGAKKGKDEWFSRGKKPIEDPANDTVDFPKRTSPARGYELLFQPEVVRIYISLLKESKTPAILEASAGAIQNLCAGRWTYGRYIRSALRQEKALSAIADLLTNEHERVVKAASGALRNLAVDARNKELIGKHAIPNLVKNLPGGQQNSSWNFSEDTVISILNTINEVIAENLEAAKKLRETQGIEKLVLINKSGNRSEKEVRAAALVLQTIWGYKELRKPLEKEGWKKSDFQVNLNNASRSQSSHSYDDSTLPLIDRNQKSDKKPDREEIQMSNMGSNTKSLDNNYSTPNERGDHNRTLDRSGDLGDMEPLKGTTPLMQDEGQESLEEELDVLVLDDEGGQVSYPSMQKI
# UniProt Q9P0U4, sequence (Q9P0U4 whole entry, looked up): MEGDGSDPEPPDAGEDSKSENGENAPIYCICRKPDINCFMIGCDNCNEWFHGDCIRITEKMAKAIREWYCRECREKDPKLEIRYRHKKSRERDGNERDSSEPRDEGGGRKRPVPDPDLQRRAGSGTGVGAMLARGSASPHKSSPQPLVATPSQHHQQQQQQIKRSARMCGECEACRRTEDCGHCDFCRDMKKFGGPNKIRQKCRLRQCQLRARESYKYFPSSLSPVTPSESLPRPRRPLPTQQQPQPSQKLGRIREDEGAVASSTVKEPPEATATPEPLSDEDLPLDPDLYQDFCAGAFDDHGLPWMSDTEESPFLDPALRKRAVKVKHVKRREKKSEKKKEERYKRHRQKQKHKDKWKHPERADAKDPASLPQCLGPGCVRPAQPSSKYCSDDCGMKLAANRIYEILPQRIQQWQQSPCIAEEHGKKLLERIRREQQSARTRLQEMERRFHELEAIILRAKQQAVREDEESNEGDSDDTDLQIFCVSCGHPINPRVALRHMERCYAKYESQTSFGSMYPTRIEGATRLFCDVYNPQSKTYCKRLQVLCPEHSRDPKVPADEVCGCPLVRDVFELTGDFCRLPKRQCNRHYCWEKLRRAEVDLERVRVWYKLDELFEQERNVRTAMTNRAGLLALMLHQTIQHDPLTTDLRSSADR
# UniProt O75718, sequence (O75718 whole entry, looked up): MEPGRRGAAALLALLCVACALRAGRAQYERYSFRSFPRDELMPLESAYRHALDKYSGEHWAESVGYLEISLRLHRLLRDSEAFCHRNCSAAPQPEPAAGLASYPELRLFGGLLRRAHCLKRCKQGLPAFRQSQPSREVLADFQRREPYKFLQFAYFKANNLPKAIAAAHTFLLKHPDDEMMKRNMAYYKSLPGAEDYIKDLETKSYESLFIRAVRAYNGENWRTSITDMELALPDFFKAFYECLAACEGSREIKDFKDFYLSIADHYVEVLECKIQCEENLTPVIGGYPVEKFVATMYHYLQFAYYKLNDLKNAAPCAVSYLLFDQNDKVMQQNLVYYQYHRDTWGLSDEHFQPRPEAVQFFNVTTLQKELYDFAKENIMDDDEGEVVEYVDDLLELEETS
# UniProt Q9Y2B0, sequence (Q9Y2B0 whole entry, looked up): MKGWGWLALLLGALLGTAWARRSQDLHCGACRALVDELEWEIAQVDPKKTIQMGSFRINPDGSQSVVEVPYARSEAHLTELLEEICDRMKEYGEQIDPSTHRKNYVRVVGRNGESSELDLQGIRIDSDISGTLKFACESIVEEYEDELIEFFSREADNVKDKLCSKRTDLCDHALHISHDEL
# UniProt Q99439, sequence (Q99439 whole entry, looked up): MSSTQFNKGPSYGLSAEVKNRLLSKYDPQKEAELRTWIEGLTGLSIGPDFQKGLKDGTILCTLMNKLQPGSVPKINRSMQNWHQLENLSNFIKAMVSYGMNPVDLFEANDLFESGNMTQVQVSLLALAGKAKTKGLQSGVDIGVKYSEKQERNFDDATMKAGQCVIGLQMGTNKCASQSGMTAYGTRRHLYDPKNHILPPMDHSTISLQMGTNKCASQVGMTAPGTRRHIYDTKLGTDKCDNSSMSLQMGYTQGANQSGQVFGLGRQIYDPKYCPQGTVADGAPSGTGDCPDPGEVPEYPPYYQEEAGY
# UniProt Q8IY22, sequence (Q8IY22 whole entry, looked up): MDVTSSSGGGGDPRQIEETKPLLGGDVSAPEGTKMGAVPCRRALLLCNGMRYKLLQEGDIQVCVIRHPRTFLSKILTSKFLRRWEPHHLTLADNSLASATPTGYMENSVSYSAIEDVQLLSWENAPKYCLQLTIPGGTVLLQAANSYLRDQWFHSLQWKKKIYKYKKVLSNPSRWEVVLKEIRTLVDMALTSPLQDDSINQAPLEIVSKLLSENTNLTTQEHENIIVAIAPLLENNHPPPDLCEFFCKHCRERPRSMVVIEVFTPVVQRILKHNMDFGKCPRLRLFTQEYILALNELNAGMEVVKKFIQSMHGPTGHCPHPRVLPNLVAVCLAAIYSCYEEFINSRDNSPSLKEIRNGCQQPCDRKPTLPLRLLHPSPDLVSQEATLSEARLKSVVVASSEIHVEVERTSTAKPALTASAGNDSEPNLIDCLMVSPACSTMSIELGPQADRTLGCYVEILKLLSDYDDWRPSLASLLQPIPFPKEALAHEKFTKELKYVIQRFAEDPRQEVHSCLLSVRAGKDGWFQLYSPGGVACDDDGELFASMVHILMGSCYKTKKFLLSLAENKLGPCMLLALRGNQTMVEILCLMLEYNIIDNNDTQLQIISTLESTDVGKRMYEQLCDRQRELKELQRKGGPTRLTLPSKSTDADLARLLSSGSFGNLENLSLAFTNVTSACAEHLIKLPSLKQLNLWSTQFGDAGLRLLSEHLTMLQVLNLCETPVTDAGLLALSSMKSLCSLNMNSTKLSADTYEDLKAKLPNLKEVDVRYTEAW
# UniProt Q9UHI6, sequence (Q9UHI6 whole entry, looked up): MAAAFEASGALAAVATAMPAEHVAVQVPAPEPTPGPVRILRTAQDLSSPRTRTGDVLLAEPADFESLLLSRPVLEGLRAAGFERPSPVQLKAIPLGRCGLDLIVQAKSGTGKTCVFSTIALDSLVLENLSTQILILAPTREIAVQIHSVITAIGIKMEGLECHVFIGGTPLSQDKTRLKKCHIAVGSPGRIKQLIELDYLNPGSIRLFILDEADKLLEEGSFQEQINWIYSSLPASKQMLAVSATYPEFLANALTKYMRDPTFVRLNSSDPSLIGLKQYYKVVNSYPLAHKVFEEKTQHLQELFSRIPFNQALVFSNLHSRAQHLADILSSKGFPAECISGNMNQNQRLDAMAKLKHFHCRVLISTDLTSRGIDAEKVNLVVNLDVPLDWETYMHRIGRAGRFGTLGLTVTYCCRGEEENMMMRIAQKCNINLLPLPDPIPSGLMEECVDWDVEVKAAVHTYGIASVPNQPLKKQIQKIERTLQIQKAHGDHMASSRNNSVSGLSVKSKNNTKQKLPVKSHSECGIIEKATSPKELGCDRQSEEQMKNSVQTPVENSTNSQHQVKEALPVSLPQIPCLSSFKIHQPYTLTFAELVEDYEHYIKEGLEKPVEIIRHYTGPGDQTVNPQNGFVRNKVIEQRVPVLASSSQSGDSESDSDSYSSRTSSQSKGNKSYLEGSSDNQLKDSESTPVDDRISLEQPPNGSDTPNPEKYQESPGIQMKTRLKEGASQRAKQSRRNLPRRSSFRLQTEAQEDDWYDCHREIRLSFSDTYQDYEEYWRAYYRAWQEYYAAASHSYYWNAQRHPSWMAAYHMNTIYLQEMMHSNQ
# UniProt Q96D53, sequence (Q96D53 whole entry, looked up): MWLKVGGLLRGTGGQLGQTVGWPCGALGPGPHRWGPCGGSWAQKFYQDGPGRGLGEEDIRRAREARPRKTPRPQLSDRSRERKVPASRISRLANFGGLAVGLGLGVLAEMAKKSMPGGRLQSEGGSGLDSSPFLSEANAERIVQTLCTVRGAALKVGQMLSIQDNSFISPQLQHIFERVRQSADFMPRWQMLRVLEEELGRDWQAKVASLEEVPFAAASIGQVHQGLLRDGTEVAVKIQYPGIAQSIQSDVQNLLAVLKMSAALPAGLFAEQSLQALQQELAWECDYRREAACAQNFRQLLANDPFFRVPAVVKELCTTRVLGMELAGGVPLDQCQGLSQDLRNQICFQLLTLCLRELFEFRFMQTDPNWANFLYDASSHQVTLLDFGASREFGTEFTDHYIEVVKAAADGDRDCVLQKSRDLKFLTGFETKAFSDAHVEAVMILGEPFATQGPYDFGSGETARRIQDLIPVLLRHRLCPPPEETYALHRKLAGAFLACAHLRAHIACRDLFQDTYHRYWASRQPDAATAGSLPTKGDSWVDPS
# UniProt O95865, sequence (O95865 whole entry, looked up): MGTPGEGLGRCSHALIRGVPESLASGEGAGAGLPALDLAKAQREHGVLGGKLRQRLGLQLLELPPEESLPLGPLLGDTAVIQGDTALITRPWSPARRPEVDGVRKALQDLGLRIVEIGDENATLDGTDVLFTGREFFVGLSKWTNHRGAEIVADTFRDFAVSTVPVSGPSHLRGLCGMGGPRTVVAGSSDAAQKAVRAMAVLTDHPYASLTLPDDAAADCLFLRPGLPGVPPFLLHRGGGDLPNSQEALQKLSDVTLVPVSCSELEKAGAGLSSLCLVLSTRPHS
row,Target,probe-labelled cysteine peptide fold change
1,CROT_Q9UKG9_584_SCPETDAEK (UniProt Q9UKG9),-0.0249
2,DBNL_Q9UJU6-3_256_NEQGSTCASLQESAVHPR (UniProt Q9UJU6),-0.341
3,DHX57_Q6P158_644_LLYCTTGVLLR<|>DHX29_Q7Z478_678_LLYCTTGVLLR (UniProt Q7Z478+Q6P158),-0.0914
4,DNMT1_P26358_1339_ACQLSVVVDDKK (UniProt P26358),-0.133
5,CSRP1_P21291_25_TVYFAEEVQCEGNSFHK (UniProt P21291),2.29e-05
6,DNMT1_P26358_1476+1478_GVCSCVEAGK (UniProt P26358),-1.56
7,DESI1_Q6ICB0_108_GEAYNLFEHNCNTFSNEVAQFLTGR (UniProt Q6ICB0),-0.076
8,DCXR_Q7Z4W1_58_ECPGIEPVCVDLGDWEATER (UniProt Q7Z4W1),0.125
9,CTNND1_O60716_618_YQEAAPNVANNTGPHAASCFGAK (UniProt O60716),-0.274
10,CMIP_Q8IY22_363_NGCQQPCDR (UniProt Q8IY22),-0.29
11,CNPY2_Q9Y2B0_28_SQDLHCGACR (UniProt Q9Y2B0),-0.272
12,CNN2_Q99439_215_CASQVGMTAPGTR (UniProt Q99439),-0.0958
13,CRTAP_O75718_273_DFYLSIADHYVEVLECK (UniProt O75718),-0.146
14,DHRS4L2_Q6PKH6_86_KQQNVDQAVATLQGEGLSVTGTVCHVGK (UniProt Q6PKH6),0.254
15,DDX20_Q9UHI6_98_CGLDLIVQAK (UniProt Q9UHI6),-0.0986
16,DDAH2_O95865_220_AMAVLTDHPYASLTLPDDAAADCLFLRPGLPGVPPFLLHR (UniProt O95865),0.061
17,CPNE1_Q99829_4+14_AHCVTLVQLSISCDHLIDK (UniProt Q99829),-0.148
18,CYBB_P04839_369_IVGDWTEGLFNACGCDK (UniProt P04839),-0.0879
19,CRELD2_Q6UXH1_120_SEYPDLFEWFCVK (UniProt Q6UXH1),0.199

row,Target,probe-labelled cysteine peptide fold change
1,DHX30_Q7L2E3_673_GEPGGILCFLPGWQEIK (UniProt Q7L2E3),0.357
2,CORO7_P57737_790_TECDVREVELMR (UniProt P57737),-0.178
3,DDX55_Q8NHQ9_161_AEGLDLASCVR (UniProt Q8NHQ9),0.187
4,DHX30_Q7L2E3_346_RPCTIQVPEPILR (UniProt Q7L2E3),-0.647
5,DDX46_Q7L014_646_ASYPCMSLHGGIDQYDR (UniProt Q7L014),-0.0173
6,CPSF3_Q9UKF6_626_RLEIMLQDIFGEDCVSVK (UniProt Q9UKF6),-0.0218
7,CXXC1_Q9P0U4_38_KPDINCFMIGCDNCNEWFHGDCIR (UniProt Q9P0U4),0.0402
8,DCP2_Q8IU60_391_KLQDNFETDAVYDLPSSSEDQLLEHAEGQPVACNGHCK (UniProt Q8IU60),-0.353
9,COPA_P53621_1148_KILSACEK (UniProt P53621),-0.212
10,DIS3L2_Q8IYB7_196_LSVCVSEK (UniProt Q8IYB7),-0.124
11,DGLUCY_Q7Z3D6_265_APPGCLTPER (UniProt Q7Z3D6),-0.239
12,COQ8B_Q96D53_508_AHIACR (UniProt Q96D53),-0.221
13,COG1_Q8WTW3_625_LCQSLGELCPHLK (UniProt Q8WTW3),-0.144
14,CTNNB1_P35222_520_NLALCPANHAPLR (UniProt P35222),-0.273
15,CTNNB1_P35222_466_AGDREDITEPAICALR (UniProt P35222),0.16
16,DDX39A_O00148_62_AIVDCGFEHPSEVQHECIPQAILGMDVLCQAK (UniProt O00148),0.144
17,DENND3_A2RUS2_801_TECDLWHLMVK (UniProt A2RUS2),-0.103
18,COPE_O14579_225_CSPTLLLLNGQAACHMAQGR (UniProt O14579),0.0563

# Same assay, conditions: 50 µM; THP-1; incubation time: 4 h
row,Target,probe-labelled cysteine peptide fold change
1,CROT_Q9UKG9_584_SCPETDAEK (UniProt Q9UKG9),0.181
2,DBNL_Q9UJU6-3_256_NEQGSTCASLQESAVHPR (UniProt Q9UJU6),-0.167
3,DHX57_Q6P158_644_LLYCTTGVLLR<|>DHX29_Q7Z478_678_LLYCTTGVLLR (UniProt Q7Z478+Q6P158),0.172
4,DNMT1_P26358_1339_ACQLSVVVDDKK (UniProt P26358),-1.16
5,CSRP1_P21291_25_TVYFAEEVQCEGNSFHK (UniProt P21291),-0.0826
6,DNMT1_P26358_1476+1478_GVCSCVEAGK (UniProt P26358),< -5
7,DESI1_Q6ICB0_108_GEAYNLFEHNCNTFSNEVAQFLTGR (UniProt Q6ICB0),-1.61
8,DCXR_Q7Z4W1_58_ECPGIEPVCVDLGDWEATER (UniProt Q7Z4W1),0.231
9,CTNND1_O60716_618_YQEAAPNVANNTGPHAASCFGAK (UniProt O60716),-0.78
10,CMIP_Q8IY22_363_NGCQQPCDR (UniProt Q8IY22),-1.18
11,CNPY2_Q9Y2B0_28_SQDLHCGACR (UniProt Q9Y2B0),-0.187
12,CNN2_Q99439_215_CASQVGMTAPGTR (UniProt Q99439),-0.449
13,CRTAP_O75718_273_DFYLSIADHYVEVLECK (UniProt O75718),1.08
14,DHRS4L2_Q6PKH6_86_KQQNVDQAVATLQGEGLSVTGTVCHVGK (UniProt Q6PKH6),-0.306
15,DDX20_Q9UHI6_98_CGLDLIVQAK (UniProt Q9UHI6),-0.579
16,DDAH2_O95865_220_AMAVLTDHPYASLTLPDDAAADCLFLRPGLPGVPPFLLHR (UniProt O95865),0.0115
17,CPNE1_Q99829_4+14_AHCVTLVQLSISCDHLIDK (UniProt Q99829),-0.173
18,CYBB_P04839_369_IVGDWTEGLFNACGCDK (UniProt P04839),0.149
19,CRELD2_Q6UXH1_120_SEYPDLFEWFCVK (UniProt Q6UXH1),-0.0635

row,Target,probe-labelled cysteine peptide fold change
1,DHX30_Q7L2E3_673_GEPGGILCFLPGWQEIK (UniProt Q7L2E3),0.169
2,CORO7_P57737_790_TECDVREVELMR (UniProt P57737),-0.995
3,DDX55_Q8NHQ9_161_AEGLDLASCVR (UniProt Q8NHQ9),0.31
4,DHX30_Q7L2E3_346_RPCTIQVPEPILR (UniProt Q7L2E3),-1.7
5,DDX46_Q7L014_646_ASYPCMSLHGGIDQYDR (UniProt Q7L014),0.231
6,CPSF3_Q9UKF6_626_RLEIMLQDIFGEDCVSVK (UniProt Q9UKF6),0.198
7,CXXC1_Q9P0U4_38_KPDINCFMIGCDNCNEWFHGDCIR (UniProt Q9P0U4),-1.06
8,DCP2_Q8IU60_391_KLQDNFETDAVYDLPSSSEDQLLEHAEGQPVACNGHCK (UniProt Q8IU60),-1.7
9,COPA_P53621_1148_KILSACEK (UniProt P53621),-1.12
10,DIS3L2_Q8IYB7_196_LSVCVSEK (UniProt Q8IYB7),0.0776
11,DGLUCY_Q7Z3D6_265_APPGCLTPER (UniProt Q7Z3D6),-0.427
12,COQ8B_Q96D53_508_AHIACR (UniProt Q96D53),-1.08
13,COG1_Q8WTW3_625_LCQSLGELCPHLK (UniProt Q8WTW3),-0.347
14,CTNNB1_P35222_520_NLALCPANHAPLR (UniProt P35222),1.23
15,CTNNB1_P35222_466_AGDREDITEPAICALR (UniProt P35222),1.07
16,DDX39A_O00148_62_AIVDCGFEHPSEVQHECIPQAILGMDVLCQAK (UniProt O00148),0.0705
17,DENND3_A2RUS2_801_TECDLWHLMVK (UniProt A2RUS2),-0.116
18,COPE_O14579_225_CSPTLLLLNGQAACHMAQGR (UniProt O14579),0.158
